# Assay results reported in PubChem BioAssay (NCATS).
# Results filed as inconclusive are left out. Entries that show only a call come without a potency. A number with no mark means an inactive call. Active and inactive are the calls of the source. Calls come from the whole dose curve; as a rule, active = well fitted curve in the direction sought with a large enough effect; inconclusive = small, poorly fitted or top-dose-only effect, or another doubt; inactive = no such curve, though single readings can be large; an effect the other way counts as inactive or inconclusive.
# Tests used:
# [1] = Quantitative High-Throughput drug screen in 47 multiple myeloma cell lines against the NCATS MIPE library collection: MOLP8_DSMZ cell viability assay (AID 1918977); note: nearly all actives have a fitted effect of over 45% in size; note: potency is the fitted concentration of half-maximal effect
# How it was run: (§1)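 ATP-based luminescence (CellTiter-Glo, 5 min RT incubation) quantified surviving cells following two days' treatment with MIPE 4.0 agents at 37 °C, 5% CO2.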
# [2] = Quantitative High-Throughput drug screen in 47 multiple myeloma cell lines against the NCATS MIPE library collection: NCIH929_DSMZ cell viability assay (AID 1918978); note: nearly all actives have a fitted effect of over 35% in size; note: potency is the fitted concentration of half-maximal effect
# How it was run: as §1
# [3] = Quantitative High-Throughput drug screen in 47 multiple myeloma cell lines against the NCATS MIPE library collection: OCIMY1_PLB cell viability assay (AID 1918979); note: nearly all actives have a fitted effect of over 35% in size; note: potency is the fitted concentration of half-maximal effect; for viability: series mostly up to about 46 µM
# How it was run: as §1
# [4] = Quantitative High-Throughput drug screen in 47 multiple myeloma cell lines against the NCATS MIPE library collection: MM1S_ATCC cell viability assay (AID 1918980); note: nearly all actives have a fitted effect of over 45% in size; note: potency is the fitted concentration of half-maximal effect
# How it was run: as §1
# [5] = Quantitative High-Throughput drug screen in 47 multiple myeloma cell lines against the NCATS MIPE library collection: MM1R_ATCC cell viability assay (AID 1918981); note: nearly all actives have a fitted effect of over 35% in size; note: potency is the fitted concentration of half-maximal effect
# How it was run: as §1
# [6] = Quantitative High-Throughput drug screen in 47 multiple myeloma cell lines against the NCATS MIPE library collection: KMS28PE_JCRB cell viability assay (AID 1918983); note: nearly all actives have a fitted effect of over 35% in size; note: potency is the fitted concentration of half-maximal effect
# How it was run: as §1
# [7] = Quantitative High-Throughput drug screen in 47 multiple myeloma cell lines against the NCATS MIPE library collection: L363_DSMZ cell viability assay (AID 1918984); note: nearly all actives have a fitted effect of over 40% in size; note: potency is the fitted concentration of half-maximal effect
# How it was run: as §1
# [8] = Quantitative High-Throughput drug screen in 47 multiple myeloma cell lines against the NCATS MIPE library collection: KMS34_JCRB cell viability assay (AID 1918985); note: nearly all actives have a fitted effect of over 40% in size
# How it was run: as §1
# [9] = Quantitative High-Throughput drug screen in 47 multiple myeloma cell lines against the NCATS MIPE library collection: XG6_PLB cell viability assay (AID 1919865); note: nearly all actives have a fitted effect of over 40% in size; note: potency is the fitted concentration of half-maximal effect
# How it was run: as §1
# [10] = Quantitative High-Throughput drug screen in 47 multiple myeloma cell lines against the NCATS MIPE library collection: VP6_DJ cell viability assay (AID 1919867); note: nearly all actives have a fitted effect of over 40% in size; note: potency is the fitted concentration of half-maximal effect
# How it was run: as §1
# [11] = Quantitative High-Throughput drug screen in 47 multiple myeloma cell lines against the NCATS MIPE library collection: LP1_DSMZ cell viability assay (AID 1918982); note: nearly all actives have a fitted effect of over 35% in size; note: potency is the fitted concentration of half-maximal effect
# How it was run: as §1
# [12] = Quantitative High-Throughput drug screen in 47 multiple myeloma cell lines against the NCATS MIPE library collection: U266_ATCC cell viability assay (AID 1919864); note: nearly all actives have a fitted effect of over 35% in size; note: potency is the fitted concentration of half-maximal effect
# How it was run: as §1
# [13] = Quantitative High-Throughput drug screen in 47 multiple myeloma cell lines against the NCATS MIPE library collection: XG1_PLB cell viability assay (AID 1919866); note: nearly all actives have a fitted effect of over 35% in size; note: potency is the fitted concentration of half-maximal effect
# How it was run: as §1
# [14] = Quantitative High-Throughput drug screen in 47 multiple myeloma cell lines against the NCATS MIPE library collection: SKMM1_PLB cell viability assay (AID 1919863); settings: SKMM1 myeloma viability, CellTiter-Glo ATP, 48 h; viability: hits give low values
# How it was run: as §1
# [15] = Quantitative High-Throughput drug screen in 47 multiple myeloma cell lines against the NCATS MIPE library collection: OPM1_PLB cell viability assay (AID 1918989); note: nearly all actives have a fitted effect of over 40% in size; note: potency is the fitted concentration of half-maximal effect
# How it was run: as §1
# [16] = Quantitative High-Throughput drug screen in 47 multiple myeloma cell lines against the NCATS MIPE library collection: OCIMY5_PLB cell viability assay (AID 1918988); note: nearly all actives have a fitted effect of over 65% in size; note: potency is the fitted concentration of half-maximal effect
# How it was run: as §1
# [17] = Quantitative High-Throughput drug screen in 47 multiple myeloma cell lines against the NCATS MIPE library collection: UTMC2_PLB cell viability assay (AID 1919868); settings: CellTiter-Glo ATP luminescence, 48 h; viability (% of DMSO control): at 45.8 µM; note: nearly all actives have a fitted effect of over 55% in size; note: potency is the fitted concentration of half-maximal effect
# How it was run: as §1
# [18] = Quantitative High-Throughput drug screen in 47 multiple myeloma cell lines against the NCATS MIPE library collection: OCIMY7_PLB cell viability assay (AID 1918987); note: potency is the fitted concentration of half-maximal effect; nearly all actives have a fitted effect of over 65% in size
# How it was run: as §1
smiles,measurement,setting,value
Cc1n[nH]c(C)c1Cc1sc2c(c1C(=O)N1C[C@H](O)CO1)c(=O)n(C)c(=O)n2CC(C)C,Potency,[1],0.935 µM (active)
same,Potency,[2],inactive
same,Potency,[3],inactive
same,Potency,[4],11.8 µM (active)
same,Potency,[5],inactive
same,Potency,[6],16.6 µM (active)
same,Potency,[7],inactive
same,Potency,[8],inactive
same,Potency,[9],inactive
same,Potency,[10],inactive
NC(N)=NC(=O)c1nc(Cl)c(N)nc1N,Potency,[1],inactive
same,Potency,[2],9.35 µM (active)
same,Potency,[3],inactive
same,Potency,[4],20.9 µM (active)
same,Potency,[11],inactive
same,Potency,[12],inactive
same,Potency,[9],7.43 µM (active)
same,Potency,[13],8.33 µM (active)
O=C(C=Cc1ccc(/C=C/C(=O)Nc2ccc(C3=NCCN3)cc2)cc1)Nc1ccc(C2=NCCN2)cc1,Potency,[1],inactive
same,Potency,[2],inactive
same,Potency,[3],inactive
same,Potency,[11],inactive
same,Potency,[8],inactive
same,viability,[14],118%
same,Potency,[9],inactive
same,Potency,[13],inactive
same,Potency,[10],inactive
Cc1ccccc1C(OCCN(C)C)c1ccccc1 (stereo unspecified),Potency,[1],inactive
same,Potency,[2],inactive
same,Potency,[3],inactive
same,Potency,[4],inactive
same,Potency,[11],inactive
same,Potency,[7],inactive
same,Potency,[15],inactive
same,Potency,[12],inactive
same,Potency,[13],inactive
same,Potency,[10],inactive
Cc1ccnc(NS(=O)(=O)c2ccc(NC(=O)Nc3ccc(S(=O)(=O)Nc4nccc(C)n4)cc3)cc2)n1,Potency,[2],inactive
same,Potency,[3],inactive
same,Potency,[6],inactive
same,Potency,[8],inactive
same,Potency,[15],18.7 µM (active)
same,Potency,[9],4.18 µM (active)
same,Potency,[10],2.64 µM (active)
Cc1cccc(-c2[nH]c(C(C)(C)C)nc2-c2ccc3nccnc3c2)n1,Potency,[2],16.6 µM (active)
same,Potency,[5],20.9 µM (active)
same,Potency,[7],1.87 µM (active)
same,Potency,[9],3.32 µM (active)
same,Potency,[10],2.96 µM (active)
CC1(C)CNc2cc(NC(=O)c3cccnc3NCc3ccncc3)ccc21,Potency,[3],inactive
same,Potency,[15],inactive
same,Potency,[9],0.372 µM (active)
same,Potency,[10],1.66 µM (active)
O=S(=O)(N=Cc1c(O)ccc2ccccc12)c1cccs1,Potency,[2],4.69 µM (active)
same,Potency,[3],inactive
same,Potency,[5],inactive
same,Potency,[11],inactive
same,Potency,[15],7.43 µM (active)
same,Potency,[9],0.0935 µM (active)
same,Potency,[13],20.9 µM (active)
CC(C)(C)NCC(O)c1ccc(O)c(CO)c1 (stereo unspecified),Potency,[2],inactive
same,Potency,[5],0.0264 µM (active)
same,Potency,[11],inactive
same,Potency,[16],0.0148 µM (active)
same,Potency,[15],inactive
same,Potency,[12],inactive
same,Potency,[9],inactive
same,Potency,[13],inactive
same,Potency,[17],inactive
COc1cc(Nc2ncc3c(n2)-c2ccc(Cl)cc2C(c2c(F)cccc2OC)=NC3)ccc1C(=O)O,Potency,[2],inactive
same,Potency,[3],inactive
same,Potency,[5],inactive
same,Potency,[11],inactive
same,Potency,[7],inactive
same,viability,[14],78.9%
same,Potency,[12],inactive
CCN(CC)CCCC(C)Nc1nc(C)cc(Nc2ccc3nc(C)cc(N)c3c2)n1 (stereo unspecified),Potency,[2],16.6 µM (active)
same,Potency,[11],inactive
same,Potency,[6],inactive
same,Potency,[8],inactive
same,Potency,[18],8.33 µM (active)
same,viability,[14],123%
same,Potency,[10],3.72 µM (active)
CCc1cc(Nc2nccc(-c3c(-c4ccc(OC)c(C(=O)Nc5c(F)cccc5F)c4)nc4ccccn34)n2)c(OC)cc1N1CCC(N2CCN(S(C)(=O)=O)CC2)CC1,Potency,[2],7.43 µM (active)
same,Potency,[6],26.4 µM (active)
same,Potency,[7],16.6 µM (active)
same,Potency,[15],14.8 µM (active)
same,Potency,[13],1.18 µM (active)
same,Potency,[10],2.64 µM (active)
O=C(c1cc(Cc2n[nH]c(=O)c3ccccc23)ccc1F)N1CCN(C(=O)C2CC2)CC1,Potency,[1],inactive
same,Potency,[8],inactive
same,Potency,[15],inactive
same,viability,[14],93.3%
same,Potency,[9],13.2 µM (active)
same,Potency,[17],10.5 µM (active)
C1COC(NC(C2CC2)C2CC2)=N1,Potency,[2],inactive
same,Potency,[4],inactive
same,Potency,[11],inactive
same,Potency,[6],inactive
same,Potency,[16],inactive
same,Potency,[15],16.6 µM (active)
CNCc1ccc(-c2[nH]c3cc(F)cc4c3c2CCNC4=O)cc1,Potency,[2],inactive
same,Potency,[3],inactive
same,Potency,[5],inactive
same,Potency,[11],inactive
same,Potency,[6],inactive
same,Potency,[7],inactive
same,Potency,[8],inactive
same,Potency,[16],inactive
same,Potency,[15],inactive
COCC(=O)NCC=Cc1ccc2ncnc(Nc3ccc(Oc4ccc(C)nc4)c(C)c3)c2c1,Potency,[2],20.9 µM (active)
same,Potency,[7],14.8 µM (active)
same,Potency,[15],18.7 µM (active)
same,Potency,[9],16.6 µM (active)
same,Potency,[13],20.9 µM (active)
same,Potency,[10],18.7 µM (active)
CCn1c(-c2nonc2N)nc2c(C#CC(C)(C)O)ncc(OC[C@H]3CCCNC3)c21,Potency,[2],0.0209 µM (active)
same,Potency,[3],4.18 µM (active)
same,Potency,[4],0.0264 µM (active)
same,Potency,[5],0.0418 µM (active)
same,Potency,[6],0.296 µM (active)
same,Potency,[15],0.148 µM (active)
same,Potency,[12],23.5 µM (active)
same,Potency,[9],18.7 µM (active)
same,Potency,[10],14.8 µM (active)
same,Potency,[17],0.059 µM (active)
C[C@H](NC(=O)Cc1cc(F)cc(F)c1)C(=O)N[C@@H]1C(=O)N(C)c2ccccc2-c2ccccc21,Potency,[2],4.69 µM (active)
same,Potency,[4],9.35 µM (active)
same,Potency,[11],inactive
same,Potency,[6],inactive
same,Potency,[16],16.6 µM (active)
same,Potency,[12],16.6 µM (active)
same,Potency,[9],4.69 µM (active)
same,Potency,[10],inactive
C[C@]1(c2nc3c(C(N)=O)cccc3[nH]2)CCCN1,Potency,[2],23.5 µM (active)
same,Potency,[4],4.69 µM (active)
same,Potency,[5],inactive
same,Potency,[6],inactive
same,Potency,[18],5.26 µM (active)
same,Potency,[15],inactive
O=C(C1CC1)N1CC[C@@H](Cn2c(-c3ccc(-c4ccc5occc5c4)cc3)nc3cnccc32)C1,Potency,[2],inactive
same,Potency,[3],inactive
same,Potency,[11],10.5 µM (active)
same,Potency,[16],4.18 µM (active)
same,viability,[14],107%
same,Potency,[13],16.6 µM (active)
